LmPK inh: LmPK (Leishmania mexicana) enzyme inhibition | Q27686 | purified LmPK, Kinase-Glo ATP luminescence, 1 h | Potency, µM (top dose mostly 57.5 µM), for inactives: top-dose activity change, negative = inhibition, hits mostly inhibitors | 0.37% of 290,000 active
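Kinase-Glo luminescence read after 1 h RT reaction of 0.1 nM LmPK with 0.5 mM PEP and 0.1 mM ADP. Activity scaled between uninhibited and enzyme-free controls.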
Sm TGR inh: blocks Schistosoma mansoni thioredoxin glutathione reductase. 3% of 360,000 active. Q962Y6. purified TGR, DTNB reduction, TNB absorbance 405 nm. Potency, µM (highest dose often 114 µM), inactives show top-dose activity change, negative = inhibition, usual class: inhibitors; note: nearly all actives have a fitted effect of over 60% in size
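TGR 20 nM + NADPH 100 uM (dispensed conc.), cpd preinc 15 min RT; start with NADPH (500 uM addition) then DTNB (15 mM addition). Kinetic TNB absorbance, 405 nm filter. Four-parameter Hill fit across titration.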
Tb PYK inh: inhibitors of Trypanosoma brucei pyruvate kinase | TbPYK enzyme, Kinase-Glo Plus ATP luminescence, 45 min | Q57TT1 | 0.12% of 410,000 active | Potency, µM (top dose mostly 76.8 µM), for inactives: at the highest dose activity, negative = inhibition, usual class: inhibitors; note: nearly all actives have a fitted effect of over 50% in size
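Quantitative HTS: titrated library compounds versus trypanosomal pyruvate kinase in TEA buffer (pH 7.2) containing KCl, MgCl2, BSA and Tween-20. Reactions were initiated with ADP, 130 uM final. Kinase-Glo Plus luminescence was read after 45 min at RT.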
RE007 growth inh: less growth of the S. pombe RE007 Vpr strain. S. pombe RE007 Vpr strain, BacTiter-Glo ATP luminescence, 24 h. Potency, µM (doses to about 92.2 µM), inactives show at the highest dose activity change, negative = less growth, most hits filed as inhibitors. 0.21% of 360,000 active. AID 651644; active = well fitted falling curve with a large enough effect; inconclusive = small, poorly fitted or top-dose-only effect; inactive = no such curve, though single readings can be large or run the other way; note: nearly all actives have a fitted effect of over 50% in size
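Fission yeast strain RE007, carrying one chromosomally integrated HIV-1 vpr copy, was seeded at OD 0.01 in PMG+AL medium with 23 nL pinned compound. After 24 h at 30 °C and 99% humidity, viability was read by BacTiter-Glo luminescence.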
Giardia FBPA inh: blocks Giardia fructose-bisphosphate aldolase activity | A8B2U2 | purified Giardia FBPA | Potency, µM (highest dose often 59.6 µM), for inactives: at the top dose activity, negative = inhibition, hits mostly inhibitors | 0.71% of 290,000 active | AID 2451; note: nearly all actives have a fitted effect of over 55% in size
Target sequence (A8B2U2 whole entry, looked up): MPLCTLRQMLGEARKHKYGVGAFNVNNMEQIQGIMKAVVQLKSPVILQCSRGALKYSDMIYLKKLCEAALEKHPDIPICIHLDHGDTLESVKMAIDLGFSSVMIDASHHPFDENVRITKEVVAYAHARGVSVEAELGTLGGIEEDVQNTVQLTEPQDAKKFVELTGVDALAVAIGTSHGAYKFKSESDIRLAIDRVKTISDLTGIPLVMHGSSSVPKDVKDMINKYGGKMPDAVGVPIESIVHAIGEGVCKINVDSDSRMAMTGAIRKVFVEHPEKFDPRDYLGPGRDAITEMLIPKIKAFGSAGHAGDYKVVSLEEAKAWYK
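40 nM FBPA preincubated 10 min at RT with compound (up to 57.5 uM final), then substrate plus GAPDH/TPI/NAD/arsenate coupling and diaphorase/resazurin added. Fluorescence read after 20 min at RT, 525/598 nm.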
* marks the source's active call; other numbers are inactive results; ? = inconclusive; . = no result shown; [ ] = dose if it differs, or a comment. Most compounds without a hit are left out; they make up all but 3.3% or so of the library. Unless noted, calls come from the whole dose curve; as a rule, active = well fitted curve in the direction sought with a large enough effect; inconclusive = small, poorly fitted or top-dose-only effect, or another doubt; inactive = no such curve, though single readings can be large; an effect the other way counts as inactive or inconclusive. % is set by controls: 0 for no effect and ±100 for the full control effect; potency is the fitted concentration of half-maximal effect.

SMILES	LmPK inh	Sm TGR inh	Tb PYK inh	RE007 growth inh	Giardia FBPA inh
CCc1ccc(Nc2nc3c(S(=O)(=O)c4ccc(C)cc4)nnn3c3ccsc23)cc1	.	-0.6%	-3.0%	.	.
CC(=O)c1cccc(NC(=S)NC(=O)c2ccc(Cl)cc2)c1	3.9%	-20.1%	4.4%	6.3%	-26.9%
CC(=O)Nc1cccc(-c2ccnc3c2CC(C)(C(=O)Nc2ccccc2)O3)c1 (stereo unspecified)	.	.	-6.4%	7.9%	.
COc1cccc(CNC(=O)C2CC(=O)N(C3CCCCC3)C2)c1 (stereo unspecified)	3.9%	-1.2%	1.4%	-23.6%	-0.1%
CCn1nnnc1SCC(=O)NCc1ccco1	7.6%	25.1µM*	2.9%	8.1%	-8.5%
NC(=O)c1c(NC(NC(=O)c2ccco2)C(=O)c2ccc(Cl)cc2)sc2c1CCCC2 (stereo unspecified)	12.7%	31.6µM*	-10.6%	4.0%	-25.6%
CC1(C)CN(c2ccccc2)N(C(=O)c2ccc(F)cc2)C1=O	-0.8%	10.7%	0.6%	-7.3%	9.6%
Cc1ccc2c(c1)N=C(c1ccccc1)CC(C(Cl)Cl)=N2	?	15.8µM*	-18.8%	-12.9%	?
COc1cccc2c1nc(C)c1cc(C)oc12	3.9%	3.9%	4.3%	-29.9%	2.9%
Nc1c(Cl)cc(C2=NCCn3c2c2ccc([N+](=O)[O-])cc2[n+]3[O-])cc1Cl	.	39.8µM*	-11.4%	-10.1%	.
CCCn1c(N)c(N(CCOC)C(=O)c2cc(-c3ccco3)nc3ccccc23)c(=O)[nH]c1=O	-2.0%	17.8µM*	-0.5%	3.7%	.
O=C(CCc1nnc(Cc2ccc3c(c2)OCO3)o1)NC(c1ccccn1)C(F)(F)F (stereo unspecified)	9.4%	31.6µM*	-9.6%	15.8%	1.8%
COn1c2c(c3c4no[n+]([O-])c4ccc31)CCCC2	3.7%	17.0%	0.0%	-8.3%	-4.9%
Cc1ccc2cc3cc(C(=O)N(C)c4ccccc4C)oc3nc2c1	.	0.7%	2.2%	.	.
O=C(CCOc1ccccc1)N(Cc1cccnc1)c1nc2ccc(F)cc2s1	.	3.98µM*	-5.9%	.	.
Cc1ccc(C2=Nc3ccccc3N=C(C(Cl)Cl)C2)cc1	?	35.5µM*	-15.2%	-21.1%	?
C=CCn1c(CCSCc2ccc(OC)c(C)c2)n[nH]c1=S	3.7%	-4.3%	7.94µM*	8.6%	-6.7%
CCOP(=O)(Cc1ccc(C#N)o1)OCC	2.4%	-21.0%	2.6%	-6.2%	4.1%
CN(C)C(=O)C1C2NC(=S)N(c3ccccc3)C1(C)Oc1ccccc12 (stereo unspecified)	2.9%	4.9%	-2.7%	-6.0%	3.5%
CC(=NNC(=O)c1ccncc1)c1ccccc1Cl	.	.	4.9%	-1.4%	.
COc1ccc(NC(=S)NC(=O)c2cncc(Br)c2)c(OC)c1	1.2%	-15.3%	-6.1%	-9.3%	?
Cc1ccc(C(=O)O)cc1-c1ccc(C=C2C(=O)c3ccccc3C2=O)o1	2.1%	44.7µM*	2.6%	-2.8%	-13.3%
Oc1ccccc1/C=N/n1c(-c2ccccc2)n[nH]c1=S	-10.7%	-23.8%	?	0.0%	-7.0%
O=C(Nc1ccc2nc(-c3ccco3)c(-c3ccco3)nc2c1)N1CCCCCC1	0.7%	0.708µM*	?	-1.4%	?
O=C(CN1CCN(Cc2ccccc2Cl)CC1)N/N=C/C=C/c1ccco1	4.1%	20µM*	-0.8%	?	-9.1%
SMILES	LmPK inh	Sm TGR inh	Tb PYK inh	RE007 growth inh	Giardia FBPA inh
Cc1cc(/C=N/NC(=O)C(O)(c2ccccc2)c2ccccc2)c(C)n1-c1ccc(C(=O)O)cc1	0.2%	-21.8%	0.3%	11.1%	-22.0%
CN(C)CCCN(C(=O)CCc1ccccc1)c1nc2c(F)cccc2s1	1.3%	4.2%	0.0%	4.8%	-10.7%
CCSC(=O)CCCCCCCCCCCO	3.8%	-4.2%	-1.3%	3.16µM*	5.6%
Cc1ccc(S(=O)(=O)NN=C2CC3CC2C2CCCC32)cc1 (stereo unspecified)	.	.	-7.3%	2.2%	.
CCn1c(-c2cc(Cl)ccc2OC)n[nH]c1=S	?	0.0%	11.2µM*	38.4%	-3.1%
O=C1C2C3C=CC(C3)C2C(=O)N1c1ccccc1 (stereo unspecified)	-2.7%	-1.7%	-7.4%	4.8%	4.8%
O=C(CCOc1ccccc1)N(Cc1cccnc1)c1nc2c(Cl)cccc2s1	.	1.12µM*	-15.1%[15.4 µM]	.	.
C/C(=N/NC(=O)CNC(=O)c1cccnc1)c1ccc([N+](=O)[O-])cc1	7.7%	-4.1%	3.2%	-16.1%	2.8%
O=C(CCN1C(=O)C2C3C=CC(C4CC34)C2C1=O)Oc1ccc(Br)cc1 (stereo unspecified)	0.0%	11.6%	1.0%	9.6%	2.0%
CC(=O)Nc1nc(-c2ccc(-c3ccccc3)cc2)cs1	.	.	-11.6%	-15.0%	.
CCSc1nnc(N2C(=O)C(O)=C(C(=O)c3ccco3)C2c2cccc(OC)c2)s1 (stereo unspecified)	-0.5%	?	2.9%	2.3%	.
COc1cccc(N2CCN(C(=O)CCS(=O)(=O)c3ccc4c(c3)oc(=O)n4C)CC2)c1	-1.4%	25.1µM*	-1.5%	2.7%	.
O=C(O)CCCn1c(=S)[nH]c2c(sc3ccc([N+](=O)[O-])cc32)c1=O	?	-15.5%	20µM*	-0.1%	?
COc1ccccc1/C=c1\sc2nc(-c3ccccc3OC)nn2c1=O	-0.2%	7.3%	0.2%	10.3%	8.8%
Cc1ccccc1OCCOc1ccccc1C=C(C#N)C#N	5.5%	3.98µM*	.	.	-10.3%
N#CCCn1cc(C(=O)Nc2ccc(C(=O)O)cc2)c(-c2cccc(Br)c2)n1	9.8%	100µM*	0.5%	-9.5%	-6.1%
Oc1ccc(O)c(Cc2nc3ccccc3[nH]2)c1	-15.6%	6.31µM*	2.0%	-8.5%	-28.6%
COC(=O)[C@]1(Cc2ccccc2)N[C@H](CN(C)C(=O)C2CCCCC2)[C@@H]2C(=O)N(Cc3ccccc3)C(=O)[C@@H]21	.	.	-0.8%	-18.2%	.
O=S(=O)(NC1CC(NS(=O)(=O)OCC(Cl)(Cl)Cl)C2CCCCC12)OCC(Cl)(Cl)Cl (stereo unspecified)	11.5%	79.4µM*	0.8%	-5.7%	-2.1%
Cc1ccc(C(=O)N(NC2=NS(=O)(=O)c3ccccc32)S(=O)(=O)c2ccc(C)cc2)cc1	-2.9%	3.3%	-1.2%	11.6%	-6.7%
O=C(O)CCc1ccc(-c2cccs2)n1NC(=O)c1ccc(O)cc1	4.4%	-35.8%	-6.0%	-3.9%	14.9%
O=C(CCN1C(=O)C2C3C=CC(C4CC34)C2C1=O)Oc1cccc2cccnc12 (stereo unspecified)	0.7%	4.0%	-11.4%	14.1µM*	?
CC(C)CC(CC(C)C)=NNC(=O)c1ccc2c(c1)OCO2	0.6%	13.1%	-2.3%	-13.6%	-6.4%
CCCN(CCC)CCNC(=O)c1cn(C)c(=O)c2c1c1ccccc1n2C	0.4%	?	0.0%	-1.2%	-7.0%
CC(=O)NN1C(=O)/C(=C\c2ccc(Br)o2)SC1=S	14.2%	25.1µM*	-2.4%	-3.4%	?
